The other results are listed elsewhere or left out. Active and inactive are the calls of the source. Unless noted, the rule behind the calls is not given here.
Assays:
[1] = Brca1-Bard1 BiLC signal decrease – luminescence, single concentration, counter-screen for Mdm2/MdmX interaction inhibitor project, confirmation (AID 504668); conditions: Brca1/Bard1 bimolecular luciferase complementation counterscreen, at 8 µM, stronger effect = higher value
[2] = inhibition of PEG-3 promoter luciferase signal – cell-based, HeLa, luciferase reporter, single concentration, confirmation (AID 602417;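 active = at 20 µM dose, 40% or more inhibition averaged across four replicates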); conditions: HeLa PEG-Prom luciferase reporter, luminescence, overnight; at 20 µM; stronger effect = higher value
PEG-3 [3] = biological target: PEG-3 (UniProt Q6IN02); experiment: inhibition of PEG-3 promoter-driven reporter – cell-based, HeLa, luciferase, CREF/GAPDH counter-screen panel, dose response (AID 624167); conditions: CREF/GAPDH counter-screens; HeLa PEG-Prom luciferase reporter, overnight, run 1, dose range 1, at 100 µM (top of the series) unless noted
Chain of PEG-3 (Q6IN02 whole entry, looked up): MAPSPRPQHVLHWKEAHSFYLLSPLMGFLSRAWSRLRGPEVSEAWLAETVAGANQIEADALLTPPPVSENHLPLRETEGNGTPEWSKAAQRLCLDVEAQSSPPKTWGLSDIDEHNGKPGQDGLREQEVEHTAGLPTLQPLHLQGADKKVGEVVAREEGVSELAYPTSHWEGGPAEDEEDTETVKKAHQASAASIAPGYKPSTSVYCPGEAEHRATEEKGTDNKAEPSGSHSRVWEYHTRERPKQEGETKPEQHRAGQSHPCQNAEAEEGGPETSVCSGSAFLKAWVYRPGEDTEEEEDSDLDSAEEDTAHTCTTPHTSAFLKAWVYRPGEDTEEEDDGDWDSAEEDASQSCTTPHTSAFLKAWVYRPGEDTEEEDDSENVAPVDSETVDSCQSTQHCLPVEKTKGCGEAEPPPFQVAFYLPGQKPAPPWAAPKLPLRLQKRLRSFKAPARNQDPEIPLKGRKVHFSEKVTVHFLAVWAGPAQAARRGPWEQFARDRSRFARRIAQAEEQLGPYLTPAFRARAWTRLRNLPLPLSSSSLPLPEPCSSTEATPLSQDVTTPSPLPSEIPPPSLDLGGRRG

PEG-3 [4] = biological target: PEG-3 (UniProt Q6IN02); experiment: as above; conditions: CREF/GAPDH counter-screens; HeLa PEG-Prom luciferase reporter, overnight, run 2, dose range 1, at 100 µM (top of the series) unless noted
Rat fibroblasts (CREF) [5] = experiment: as above; conditions: CREF/GAPDH counter-screens; run 1, dose range 1, at 100 µM (top of the series)
Rat fibroblasts (CREF) [6] = experiment: as above; conditions: CREF/GAPDH counter-screens; run 2, dose range 1, at 100 µM (top of the series)
[7] = NFkB reporter suppression in cystic fibrosis bronchial cells – cell-based, uHTS hits, panel, cytotoxicity readout, dose response (AID 624344); conditions: CF bronchial epithelial cells, PAF-induced NFkB reporter inhibition, with PAF, run 1; at 79 µM (top of the series) unless noted
[8] = as above; conditions: CF bronchial epithelial cells, PAF-induced NFkB reporter inhibition, with PAF, run 2; at 79 µM (top of the series) unless noted
[9] = biological target: Tumor necrosis factor receptor superfamily member 10B (Homo sapiens) (UniProt O14763); experiment: viability loss of caspase-8 NB7 cells with TRAIL – with/without TRAIL, luminescence panel, confirmation (AID 651596; in the data active = activity above about 50%); conditions: NB7 neuroblastoma + caspase-8, TRAIL sensitization, NB7 Caspase-8, with TRAIL, mean of runs, at 10 µM, stronger effect = higher value
Chain of Tumor necrosis factor receptor superfamily member 10B (Homo sapiens) (O14763 whole entry, looked up): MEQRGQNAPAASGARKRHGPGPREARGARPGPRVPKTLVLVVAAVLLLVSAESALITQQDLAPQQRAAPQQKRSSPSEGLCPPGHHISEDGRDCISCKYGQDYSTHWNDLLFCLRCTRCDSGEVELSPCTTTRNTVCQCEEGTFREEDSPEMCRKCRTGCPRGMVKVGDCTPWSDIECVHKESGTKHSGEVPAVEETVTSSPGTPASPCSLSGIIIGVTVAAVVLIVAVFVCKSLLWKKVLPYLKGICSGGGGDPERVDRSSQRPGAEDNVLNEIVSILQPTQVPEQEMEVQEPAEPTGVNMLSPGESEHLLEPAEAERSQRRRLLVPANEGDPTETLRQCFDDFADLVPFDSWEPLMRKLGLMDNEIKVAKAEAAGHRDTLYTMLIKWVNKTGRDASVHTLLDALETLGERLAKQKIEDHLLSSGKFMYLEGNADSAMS

[10] = as above; conditions: NB7 neuroblastoma + caspase-8, without TRAIL, NB7 Caspase-8, without TRAIL, mean of runs, at 10 µM

Cc1ccc(/C=C/C(O)=C2/C(=O)N(C)C3(C)CC2c2ccccc2O3)cc1 (stereo not given)
inhibition [1]: 30.1% (active)

O=C(CCl)c1ccc2c(c1)CCN2C(=O)C1CC1
inhibition [1]: 27% (active)

COc1cccc2sc(N(CCCN(C)C)C(=O)C(c3ccccc3)c3ccccc3)nc12
inhibition [2]: 99.6% (active)

CNC[C@H](CC1CCCCC1)NC[C@H](NCCC1CCCC1)[C@H](C)O
inhibition [2]: 97.4% (active)

Nc1nonc1-n1nnc(C(=O)N/N=C/c2cc(Br)ccc2O)c1CNc1ccccc1
inhibition [1]: 30.5% (active) | inhibition (PEG-3 [3]): 89.3% | inhibition (PEG-3 [4]): 81.9% | inhibition (Rat fibroblasts (CREF) [5]): 54.5% | inhibition (Rat fibroblasts (CREF) [6]): 59.3%

Oc1ccc(CCNc2ncnc3ccc(Cl)cc23)cc1
inhibition [1]: 28.6% (active) | inhibition [7]: 113% | inhibition [8]: 106%

C/C(=N\NC(=O)c1c(C)nc2ccccn12)c1ccc(O)cc1O
inhibition [1]: 33.7% (active) | inhibition (PEG-3 [3]): 66.9% | inhibition (PEG-3 [4]): 48.1% | inhibition (Rat fibroblasts (CREF) [5]): 49.2% | inhibition (Rat fibroblasts (CREF) [6]): 56.5%

Cc1ccc(-c2nnc(SCC(=O)Nc3ccccc3F)o2)cc1
inhibition [1]: 32.6% (active) | inhibition (PEG-3 [3]): 98.6% | inhibition (PEG-3 [4]): 94.7% | inhibition (Rat fibroblasts (CREF) [5]): 97.2% | inhibition (Rat fibroblasts (CREF) [6]): 97.2% | activity [9]: 83% | activity [10]: 83.2%

COc1ccc(-c2cn[nH]c2-c2ccc(OC)cc2O)cc1
inhibition [1]: 32.5% (active) | inhibition [7]: 103% | inhibition [8]: 112%

CCOC(=O)Nc1ccc2c(c1)N(C(=O)CCN(CC)CC)c1ccccc1S2=O (stereo not given)
inhibition [1]: 29.9% (active) | inhibition [7]: 102% | inhibition [8]: 107%

O=[N+]([O-])c1ccc2ncnc(N3CCN(Cc4ccc5c(c4)OCO5)CC3)c2c1
inhibition [1]: 24.3% (active) | inhibition [7]: 112% | inhibition [8]: 91.3%

CCOc1ccc(C(=O)O/N=C(\N)c2ccccn2)cc1
inhibition [1]: 33% (active) | inhibition (PEG-3 [3]): 98% | inhibition (PEG-3 [4]): 98.8% | inhibition (Rat fibroblasts (CREF) [5]): 97.8% | inhibition (Rat fibroblasts (CREF) [6]): 98.6%

Clc1cccc(Nc2ncnc3ccc(Br)cc23)c1
inhibition [1]: 35.6% (active) | inhibition [7]: 109% | inhibition [8]: 104%

O=C(/C=C/c1cccc([N+](=O)[O-])c1)n1cnc2ccccc21
inhibition [1]: 24.6% (active) | inhibition [7]: 102% | inhibition [8]: 111%

O=C(NCCc1ccccc1)c1ccc2c(c1)OCCO2
inhibition [1]: 27.8% (active) | inhibition (PEG-3 [3]): 94.6% | inhibition (PEG-3 [4]): 97.9% | inhibition (Rat fibroblasts (CREF) [5]): 99% | inhibition (Rat fibroblasts (CREF) [6]): 98.4% | activity [9]: 89.7% | activity [10]: 90.2%

CN1CCN(c2ncnc3scc(-c4ccccc4Cl)c23)CC1
inhibition [1]: 28.7% (active) | inhibition [7]: 113% | inhibition [8]: 100%

COc1cccc(/C=N/NC(=O)c2c(C)nc3ccc(Cl)cn23)c1O
inhibition [1]: 34.5% (active) | inhibition (PEG-3 [3]): 59.6% | inhibition (PEG-3 [4]): 61.9% | inhibition (Rat fibroblasts (CREF) [5]): 44.7% | inhibition (Rat fibroblasts (CREF) [6]): 46.7%

CCCC(=O)NC(c1ccc(N(C)C)cc1)c1ccc2cccnc2c1O (stereo not given)
inhibition [1]: 29.9% (active) | inhibition (PEG-3 [3]): 24.4% | inhibition (PEG-3 [4]): 78.2% [run 2, dose range 1, at 50 µM] | inhibition (Rat fibroblasts (CREF) [5]): 42.3% | inhibition (Rat fibroblasts (CREF) [6]): 43.5%

CN(C)CCCN(C(=O)c1ccc(C(=O)c2ccccc2)cc1)c1nc2cc3c(cc2s1)OCO3
inhibition [1]: 31.7% (active) | inhibition (PEG-3 [3]): 99.4% | inhibition (PEG-3 [4]): 102% | activity [9]: 46.7% | activity [10]: 54.3%

CC(C)c1nc(NCCO)c(C#N)c2c1CCCC2
inhibition [1]: 35% (active) | inhibition [7]: 112% | inhibition [8]: 103%

COc1cccc(-c2nnc3sc(C4CCCCC4)nn23)c1
inhibition [1]: 25% (active) | inhibition [7]: 111% | inhibition [8]: 104%

COC(=O)c1nn(-c2ccc3c(c2)CCN3C(C)=O)cc1O
inhibition [1]: 31% (active) | inhibition (PEG-3 [3]): 96.2% | inhibition (PEG-3 [4]): 97.9% | inhibition (Rat fibroblasts (CREF) [5]): 99.1% | inhibition (Rat fibroblasts (CREF) [6]): 99.2% | activity [9]: 86.6% | activity [10]: 85.3%

O=C(CCn1cnc(-c2ccccc2)c1-c1ccccc1)N/N=C/c1ccccc1O
inhibition [1]: 25.7% (active) | inhibition (PEG-3 [3]): 100% | inhibition (PEG-3 [4]): 101% | inhibition (Rat fibroblasts (CREF) [5]): 86.7% | inhibition (Rat fibroblasts (CREF) [6]): 94.1%

Cc1nc2sc(C(N)=O)c(N)c2c(C)c1CC(=O)c1ccccc1
inhibition [1]: 31.4% (active) | inhibition [7]: 101% | inhibition [8]: 80.3%

Cc1cnc(NC(=O)c2ccc3c(c2)OCCO3)s1
inhibition [1]: 28.6% (active) | inhibition (PEG-3 [3]): 98.1% | inhibition (PEG-3 [4]): 97% | inhibition (Rat fibroblasts (CREF) [5]): 100% | inhibition (Rat fibroblasts (CREF) [6]): 99.6% | activity [9]: 98.2% | activity [10]: 98.5%

CC(C)(C)c1ccc(C(=O)O/N=C(\N)c2ccccn2)cc1
inhibition [1]: 28% (active) | inhibition (PEG-3 [3]): 102% | inhibition (PEG-3 [4]): 99% | inhibition (Rat fibroblasts (CREF) [5]): 101% | inhibition (Rat fibroblasts (CREF) [6]): 99.9% | activity [9]: 99.8% | activity [10]: 99.8%

O=C(CNc1ccccc1)N/N=C/c1c(O)ccc2ccccc12
inhibition [1]: 26.6% (active) | inhibition (PEG-3 [3]): 44.6% | inhibition (PEG-3 [4]): 64.1% | inhibition (Rat fibroblasts (CREF) [5]): 73.1% | inhibition (Rat fibroblasts (CREF) [6]): 49.7%

CN(C(=O)OC(C)(C)C)c1ccc(-c2nc3ccccc3s2)cc1
inhibition [1]: 24.8% (active) | inhibition (PEG-3 [3]): 96.5% | inhibition (PEG-3 [4]): 98.2% | activity [9]: 92.6% | activity [10]: 91.2%

Cc1cc(C(=O)COC(=O)c2ccccc2O)c(C)n1CC1CCCO1 (stereo not given)
inhibition [1]: 35.8% (active) | inhibition (PEG-3 [3]): 99.1% | inhibition (PEG-3 [4]): 101% | inhibition (Rat fibroblasts (CREF) [5]): 99.6% | inhibition (Rat fibroblasts (CREF) [6]): 99.2% | activity [9]: 91.2% | activity [10]: 88.9%

O=c1c2ccccc2sc2ccc(C#CC3(O)CCCCC3)cc12
inhibition [1]: 25.4% (active) | inhibition (PEG-3 [3]): 99.4% | inhibition (PEG-3 [4]): 98% | inhibition (Rat fibroblasts (CREF) [5]): 100% | inhibition (Rat fibroblasts (CREF) [6]): 100% | activity [9]: 97.6% | activity [10]: 97.2%

COc1ccc(C(NC(=O)C(C)C)c2ccc3cccnc3c2O)cc1 (stereo not given)
inhibition [1]: 28.9% (active) | inhibition (PEG-3 [3]): 67.9% | inhibition (PEG-3 [4]): 60.6% | inhibition (Rat fibroblasts (CREF) [5]): 75.6% | inhibition (Rat fibroblasts (CREF) [6]): 61.5%

COc1ccc(C(=O)O/N=C(\N)c2ccccn2)cc1
inhibition [1]: 24.2% (active) | inhibition (PEG-3 [3]): 99.1% | inhibition (PEG-3 [4]): 101% | inhibition (Rat fibroblasts (CREF) [5]): 98.2% | inhibition (Rat fibroblasts (CREF) [6]): 99.2%

c1ccc(-c2noc(-c3ccc4c(c3)OCO4)n2)nc1
inhibition [1]: 29.3% (active) | inhibition (PEG-3 [3]): 91.3% | inhibition (PEG-3 [4]): 94.5% | inhibition (Rat fibroblasts (CREF) [5]): 95.9% | inhibition (Rat fibroblasts (CREF) [6]): 95.7% | activity [9]: 93.2% | activity [10]: 93.7%

From PubChem BioAssay
